In the supplement of paper PMC6555819 one finds PBM binding z-score data, which are given here for seven sequences.

Assay in all cases: PBM binding z-score (relative to random genomic background probes); higher = stronger binding; sequences stand for … in GC…GCGATTGACAGCGTAGAATGAAGG
Assay [1] has as its system FXR:RXRa (NR concentration 270 nM, RXRa partner concentration 90 nM). Put shortly:
(§1)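 For binding z-scores, the reference was random background probes on custom Agilent 4×180K protein-binding microarrays. These arrays were incubated 1 h with ligand-free nuclear receptor dimers in PBS pH 7.4, 2% milk, 0.02% Triton X-100, 1 mM DTT, 0.2 mg/mL BSA and 0.4 mg/ml salmon testes DNA. Fluorescence was scanned after antibody detection of each partner (one per run) and regression-normalized.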

The subject of assay [2] is LXRa:RXRa (NR concentration 270 nM, RXRa partner concentration 90 nM). Put shortly: as §1
For assay [3], the system named is LXRa homodimer (NR concentration 270 nM). The gist of the method: as §1
Assay [4] concerns LXRb:RXRa (NR concentration 270 nM, RXRa partner concentration 90 nM). The gist of the method: as §1
Assay [5] has as its system LXRb homodimer (NR concentration 270 nM). Put shortly: as §1
In assay [6] the test system is PPARa:RXRa (NR concentration 270 nM, RXRa partner concentration 90 nM). Put shortly:
as §1

Assay [7] concerns PPARg:RXRa (NR concentration 180 nM, RXRa partner concentration 90 nM). The gist of the method:
as §1

For assay [8], the system named is PPARg:RXRa 270nM:90nM, anti-RXR (NR concentration 270 nM, RXRa partner concentration 90 nM). Put shortly: as §1
The subject of assay [9] is PPARg:RXRa 30nM:10nM, anti-RXR (NR concentration 30 nM, RXRa partner concentration 10 nM). Put shortly: as §1
Assay [10] relates to PPARg:RXRa 90nM:30nM, anti-RXR (NR concentration 90 nM, RXRa partner concentration 30 nM). The gist of the method:
as §1

In assay [11] the test system is PPARg:RXRa DBDmut IVT, anti-RXR (DBD mutation: RXRa K156A/R161A, NR concentration 270 nM, RXRa partner concentration 90 nM). Put shortly: as §1
For assay [12], the system named is PPARg:RXRa IVT, anti-PPARg (NR concentration 270 nM, RXRa partner concentration 90 nM). The gist of the method:
as §1

In assay [13] the test system is PPARg DBDmut:RXRa IVT, anti-PPARg (DBD mutation: PPARg1 K132A/R137A, NR concentration 270 nM, RXRa partner concentration 90 nM). Put shortly:
as §1

Assay [14] concerns PPARg DBDmut IVT, anti-PPARg (DBD mutation: PPARg1 K132A/R137A, NR concentration 270 nM). The gist of the method: as §1
In assay [15] the test system is PPARg homodimer (NR concentration 180 nM). Put shortly:
as §1

Assay [16] relates to PXR:RXRa (NR concentration 270 nM, RXRa partner concentration 90 nM). The gist of the method: as §1
For assay [17], the system named is PXR homodimer (NR concentration 270 nM). The gist of the method: as §1
Assay [18] deals with RARa:RXR (NR concentration 270 nM, RXRa partner concentration 90 nM). Put shortly: as §1
The subject of assay [19] is RARa homodimer (NR concentration 270 nM). Put shortly:
as §1

Assay [20] deals with RARb:RXRa (NR concentration 270 nM, RXRa partner concentration 90 nM). The gist of the method: as §1

Take AGTCAAAGTTCACTAAGTAACGTAAGATTCAGCT: the PBM binding z-score in assay [1] turned out to be 4.76; in assay [2] it was 4.94; in assay [3], 3.18; in assay [4], 3.15; in [5], 1.11; in assay [6], 3.95. Further, the PBM binding z-score is 5.72 in [7]; 5.28 in assay [8]; 2.69 in assay [9]; 4.76 in [10]; 0.606 in [11]; 2.21 in assay [12]. The PBM binding z-score stood at 1.04 in assay [13]; 1.31 in assay [14]; 1.66 in assay [15]; 3.63 in assay [16]; 2.31 in assay [17]; 2.77 in [18]. Also, the PBM binding z-score amounted to 1.23 in assay [19] and 4.8 in [20].
On to ATCGATAGGTCGACGAGGTGAGTATACACCGTTT, for which the PBM binding z-score was 0.682 in assay [1]; 0.624 in assay [2]; -0.525 in [3]; 0.484 in assay [4]; 0.0439 in assay [5]; 1.69 in assay [6]. Moreover, the PBM binding z-score was 1.15 in [7]; 0.567 in assay [8]; 0.467 in [9]; 0.349 in [10]; -0.138 in [11]; 0.962 in assay [12]. Further, the PBM binding z-score in assay [13] was 0.958; in assay [14] it was -0.138; in assay [15], 0.219; in assay [16] it was 0.735; in assay [17] it was 0.0845; in assay [18], 1.6. For the same sequence, the PBM binding z-score in assay [19] was determined as 0.235; in assay [20], 1.65.
Consider TCTCGGAGGACACCAAGGTCAGAGCTTTCCAGAG, for which the PBM binding z-score in assay [1] is 1.66; in assay [2], 1.05; in [3], 0.191; in assay [4], 1.09; in assay [5], -0.834; in [6], 1.86. Moreover, the PBM binding z-score was 0.127 in assay [7]; 1.65 in assay [8]; 2.01 in [9]; 1.76 in assay [10]; 1.32 in assay [11]; 1.11 in assay [12]. The PBM binding z-score was -0.509 in assay [13]; -0.885 in assay [14]; 1.73 in [15]; 2.54 in [16]; 2.65 in [17]; 2.17 in [18]. The PBM binding z-score in assay [19] is -0.289; in assay [20] it was 3.27.
As for GCTTACGAGTCAAAGGTTATAGCATGAATAGAAT, the PBM binding z-score in assay [1] was 2.49; in assay [2] it was 3; in assay [3] it was -0.0276; in assay [4] it was 2.72; in [5] it was -0.261; in [6], 4.52. Besides, the PBM binding z-score is 5.72 in assay [7]; 6.18 in assay [8]; 4.17 in assay [9]; 6.28 in assay [10]; -0.0786 in [11]; 1.3 in assay [12]. Besides, the PBM binding z-score in assay [13] is 0.924; in [14], -0.155; in [15] it was 0.792; in [16], 2.73; in assay [17], -0.0683; in assay [18] it was 4.4. Besides, the results for the PBM binding z-score in [19] and in assay [20] were -0.195 and 1.78, respectively.
Consider GCCAGTTGGTCAGTAAAAGGTCACACACCGGTCG, for which the PBM binding z-score in [1] is 3.07; in assay [2], 4.03; in assay [3], 4.4; in [4], 3.89; in [5], -0.0245; in [6], 4.36. For the same sequence, the PBM binding z-score turned out to be 2.75 in assay [7]; 4.34 in assay [8]; 1.84 in assay [9]; 3.62 in [10]; 0.399 in assay [11]; 2.44 in assay [12]. Moreover, the PBM binding z-score amounted to 0.21 in [13]; 0.231 in assay [14]; 3.78 in assay [15]; 5.1 in [16]; 1.14 in assay [17]; 5.76 in assay [18]. In addition, the values for the PBM binding z-score in assay [19] and in assay [20] were 1.88 and 4.14, respectively.
With CTCGCAAGGTCGTGCTCAGGTGAGTATACCAAAC, the PBM binding z-score was 2.12 in assay [1]; 1.71 in [2]; -0.122 in assay [3]; 1.37 in assay [4]; -0.498 in assay [5]; 2.81 in assay [6]. The PBM binding z-score was 0.423 in assay [7]; 1.04 in assay [8]; -0.426 in [9]; 0.224 in [10]; 0.0828 in [11]; 0.996 in assay [12]. In addition, the PBM binding z-score is -0.606 in assay [13]; -0.427 in assay [14]; 0.113 in [15]; 1.76 in [16]; -0.272 in [17]; 2.37 in assay [18]. Also, the PBM binding z-score in assay [19] was -0.702; in [20], 2.47.
As for TCATATAGGTAATACAGGTGAAGGTCGGCATCTA, the PBM binding z-score in assay [1] was 1.22; in assay [2], 1.34; in [3], 0.87; in assay [4], 1.02; in assay [5], 0.522; in assay [6], 2.28. Besides, the PBM binding z-score in [7] stood at 1.83; in assay [8] it was 3.03; in assay [9], 4.02; in assay [10], 3.78; in assay [11], 4.61; in [12], 3.61. Further, the PBM binding z-score in assay [13] came out at 1.2; in [14] it was 1.45; in [15] it was 1.83; in assay [16], 1.16; in assay [17] it was 0.89; in assay [18], 1.69. Also, the PBM binding z-score in assay [19] came to 2.17; in assay [20] it was 1.22.
